Read-outs that look alike come from different tables or passages of the source.
What was measured:
[1] = test system: CDK8; conditions: concentration: 1 μM, replicates: in singlicate; n = 1
[2] = test system: CDK9; conditions: concentration: 1 μM, replicates: in singlicate; n = 1
[3] = test system: CDKL1; conditions: concentration: 1 μM, replicates: in singlicate; n = 1
[4] = test system: CDKL2; conditions: concentration: 1 μM, replicates: in singlicate; n = 1
[5] = test system: CDKL3; conditions: concentration: 1 μM, replicates: in singlicate; n = 1
[6] = test system: CDKL5; conditions: concentration: 1 μM, replicates: in singlicate; n = 1
[7] = test system: CHEK1; conditions: concentration: 1 μM, replicates: in singlicate; n = 1
[8] = test system: CHEK2; conditions: concentration: 1 μM, replicates: in singlicate; n = 1
[9] = test system: CIT; conditions: n = 1
[10] = test system: CLK1; conditions: concentration: 1 μM, replicates: in singlicate; n = 1
[11] = concentration: 1 μM, replicates: in singlicate
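Also: KINOMEscan kinase panel screen.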

| Structure (SMILES) | %Inh [1] [%] | %Inh [2] [%] | %Inh [3] [%] | %Inh [4] [%] | %Inh [5] [%] | %Inh [6] [%] | %Inh [7] [%] | %Inh [8] [%] | %Inh [9, 11] [%] | %Inh [10] [%] | %Inh ([9]; 1 µM) [%] |
| --- | --- | --- | --- | --- | --- | --- | --- | --- | --- | --- | --- |
| CN(c1ccc(NC(=O)Nc2cc(C(F)(F)F)ccc2F)cc1)c1ccnc(Nc2ccc(S(N)(=O)=O)cc2)n1 [GW809893] | 98.9 | 93.5 | 80 | 99.9 | 99.4 | 26 | 0 | 20 | 57 | 47 |  |
| Cn1cc(-c2ccc3c(c2)CCN3C(=O)Cc2cccc(F)c2)c2c(N)ncnc21 [GSK2603358] | 97.8 | 7 | 6 | 43 | 0 | 0 | 5 | 0 | 20 | 18 |  |
| O=c1[nH]cc(-c2ccc(N3CCOCC3)cc2)c2sc(-c3cn[nH]c3)cc12 [GSK2276055] | 0 | 71 | 11 | 0 | 0 | 0 | 0 | 14 | 92.1 | 90 |  |
| O=C(Nc1cccc(-c2nn3ccccc3c2-c2ccnc(Nc3cccc(F)c3)n2)c1)c1c(F)ccc(F)c1Cl [GSK357952] | 6 | 0 | 15 | 25 | 0 | 0 | 15 | 0 | 7 | 24 |  |
| CC(C)c1nc(-c2cccc(NS(=O)(=O)c3c(F)cccc3F)c2F)c(-c2ccnc(Nc3ccc(N4CCOCC4)nc3)n2)s1 [GSK2008607] | 14 | 93 | 54 | 99.3 | 4 | 90.2 | 0 | 60 | 95.1 | 0 |  |
| COc1cc(Nc2ncc3c(C)nc(-c4cc5ccccc5[nH]4)n3n2)cc(OC)c1OC [GW869516] | 44 | 0 | 46 | 1 | 8 | 0 | 0 | 0 | 100 | 88 |  |
| O=C(Nc1ccccc1F)NC1CCN(c2ccnc(Nc3ccc(F)cc3)n2)CC1 [GSK1379800] | 51 | 0 | 0 | 17 | 0 | 0 | 0 | 0 | 0 | 9 |  |
| COCCOCCOc1cc2ncc3c4ccc(C#N)cc4[nH]c3c2cc1OC | 1 | 0 | 56 | 7 | 0 | 0 | 55 | 57 | 98.2 | 84 |  |
| O=C(Nc1n[nH]c2cc(-c3ccoc3)ccc12)C1CC1 [SB-738481] | 11 | 2 | 18 | 87 | 10 | 50 | 0 | 6 | 0 | 23 |  |
| CNC(=O)c1ccccc1Nc1nc(Nc2ccc(N3CCOCC3)cc2)ncc1Cl.Cl [GSK1576028] | 1 | 27 | 36 | 35 | 0 | 0 | 65 | 91.3 | 26 | 99.5 |  |
| FC(F)(F)c1ccc(/C=C/c2cncnc2Nc2ccc3[nH]c(Cc4ccccc4)nc3c2)cc1 [GW709199] | 64 | 0 | 42 | 38 | 0 | 0 | 0 | 18 | 55 | 23 |  |
| CCS(=O)(=O)c1ccc(OC)c(Nc2nccc(-c3c(-c4cccc(NC(=O)c5c(F)cccc5F)c4)nn4ncccc34)n2)c1 [GSK326180] | 16 | 0 | 6 | 15 | 0 | 0 | 10 | 0 | 8 | 40 |  |
| Cc1ccc(C(=O)N2CC[C@@H](O)C2)cc1-n1c(C)cc(OCc2ccc(F)cc2F)c(Br)c1=O | 0 | 1 | 14 | 0 | 1 | 0 | 0 | 6 | 6 | 5 |  |
| Nc1ncnc2c1nc(-c1ccccc1)n2-c1ccccc1 [SKF-97293] | 0 | 0 | 3 | 0 | 7 | 14 | 4 | 11 | 11 | 15 |  |
| C[C@@H]1CC[C@@H](C(=O)Nc2ccccc2)CN1c1cc(-c2ccc3c(N)n[nH]c3c2)nc(N)n1 [GSK2286062] | 19 | 4 | 0 | 7 | 0 | 0 | 0 | 26 | 8 | 14 |  |
| Cl.Cl.NCC(NCc1ccc(-c2ccnc3[nH]ccc23)s1)c1ccccc1 (centres unmarked) [GSK1321565] | 39 | 0 | 0 | 13 | 0 | 0 | 0 | 33 | 93 | 89 |  |

| Structure (SMILES) | %Inh [1] [%] | %Inh [2] [%] | %Inh [3] [%] | %Inh [4] [%] | %Inh [5] [%] | %Inh [6] [%] | %Inh [7] [%] | %Inh [8] [%] | %Inh [9, 11] [%] | %Inh [10] [%] | %Inh ([9]; 1 µM) [%] |
| --- | --- | --- | --- | --- | --- | --- | --- | --- | --- | --- | --- |
| CCn1c(-c2nonc2N)nc2c(C#CC(C)(C)O)ncc(OCCCCN)c21.O=C(O)C(F)(F)F.O=C(O)C(F)(F)F [GSK507274] | 0 | 0 | 0 | 53 | 0 | 10 | 2 | 0 |  | 21 | 100 |
| Cc1ccc(F)c(C(=O)Nc2cccc(-c3nn4ccccc4c3-c3ccnc(Nc4cccc(F)c4)n3)c2)c1F [GSK361061] | 15 | 0 | 2 | 31 | 0 | 5 | 6 | 0 | 9 | 32 |  |
| COc1cccc(-c2ccc3c(NC(=O)C4CC4)n[nH]c3n2)c1 [SB-710903] | 50 | 0 | 0 | 67 | 0 | 0 | 0 | 0 | 5 | 15 |  |
| Fc1ccc(-c2ncn(C3CCNCC3)c2-c2ccnc(Oc3ccc(-c4ccccc4)cc3)n2)cc1 [SB-245391] | 92.8 | 12 | 28 | 0 | 32 | 0 | 0 | 0 | 98.9 | 21 |  |
| NCCCC(NC(=O)c1cc(Br)c(-c2ccnc3[nH]ccc23)s1)c1ccccc1.O=C(O)C(F)(F)F.O=C(O)C(F)(F)F (centres unmarked) [GSK1287544] | 27 | 4 | 0 | 40 | 0 | 0 | 0 | 0 | 90 | 51 |  |
| Nc1ncc(-c2cccnc2)c2scc(-c3ccc4c(c3)CCN4C(=O)Cc3ccccc3)c12 [GSK683281] | 36 | 0 | 26 | 29 | 0 | 7 | 18 | 0 | 49 | 36 |  |
| CC(C)(C)c1ccc2nccc(Nc3cccc(O)c3)c2c1 [GW856795] | 68 | 0 | 8 | 0 | 19 | 0 | 74 | 0 | 21 | 17 |  |
| COc1ccc(CNC(=O)NC2CCN(c3ccnc(Nc4ccc(F)cc4)n3)CC2)cc1 [GSK1379788] | 45 | 0 | 9 | 22 | 0 | 0 | 0 | 34 | 28 | 13 |  |
| COc1ccc(-c2coc3ccc(-c4nnc(SCc5ccc(OC)c(C(F)(F)F)c5)o4)cc23)cc1 | 20 | 1 | 11 | 0 | 0 | 1 | 0 | 18 | 0 | 26 |  |
| CSc1cccc2c(-c3ccncn3)c(-c3ccc(F)cc3)nn12 [GW514786] | 37 | 0 | 6 | 31 | 0 | 3 | 81 | 0 | 79 | 18 |  |
| COc1cc(Nc2nccc(N3CCC(NC(=O)c4cc5ccccc5s4)C3)n2)cc(OC)c1OC (centres unmarked) [GSK1379760] | 38 | 5 | 11 | 43 | 13 | 1 | 0 | 16 | 0 | 4 |  |
| Cc1cccc(NC(=O)Nc2ccc(Oc3ncnc4ccn(C)c34)cc2)c1 | 72 | 0 | 11 | 5 | 0 | 0 | 0 | 0 | 0 | 2 |  |
| c1ccc(Oc2ccc(Nc3ccnc4cc(-c5ccc(CNCCN6CCOCC6)o5)ccc34)cc2)nc1 [GW567145] | 55 | 0 | 2 | 9 | 0 | 0 | 0 | 90.6 | 7 | 17 |  |
| c1ccc(-c2cnc3nccnn23)cc1 [AH20685] | 49 | 0 | 11 | 0 | 0 | 8 | 0 | 0 | 0 | 4 |  |
| O=C(Nc1cccc(-c2nn3ncccc3c2-c2ccnc(Nc3ccccc3)n2)c1)c1c(F)cccc1F [GSK198271] | 0 | 4 | 3 | 30 | 0 | 6 | 5 | 0 | 29 | 27 |  |
| COc1cccc(NC(=O)NC2CCN(c3ccnc(Nc4cc(OC)c(OC)c(OC)c4)n3)C2)c1 (centres unmarked) [GSK1379763] | 39 | 10 | 0 | 52 | 0 | 0 | 0 | 54 | 23 | 12 |  |

— PMC5540273 (PLoS ONE, 2017)
